# This is part of a sample that, as a whole, favours compounds with a hit. Of some 83,000 tested, about 20% had one in any assay.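 Results are percent growth after 48 hours of single-concentration exposure. 100 means growth as in untreated cells, lower positive values show inhibition; negative values down to -100 show cell death.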 A number with no mark means an inactive call. Calls of active or inactive are those of the source. How the source made its calls: active means growth percent below 10; inactive means the rest.
# Columns and labels:
# Experiment in all cases: NCI-60 one-dose screen, 48 h (100 = growth as untreated, 0 = no growth, -100 = all killed)
# Settings in all cases: 10 µM unless noted
# NCI-H23 lung = system: NCI-H23 lung
# NCI-H226 lung = system: NCI-H226 lung
# NCI-H322M lung = system: NCI-H322M lung
# HOP-62 NSCLC = system: HOP-62 NSCLC
# NCI-H460 lung = system: NCI-H460 lung
# HOP-92 NSCLC = system: HOP-92 NSCLC
# NCI-H522 lung = system: NCI-H522 lung
# A549/ATCC NSCLC = system: A549/ATCC NSCLC
# 786-0 renal = system: 786-0 renal
# COLO 205 colon = system: COLO 205 colon
# DU-145 prostate = system: DU-145 prostate
# K-562 leukemia = system: K-562 leukemia
# MALME-3M melanoma = system: MALME-3M melanoma
# MDA-MB-231 breast = system: MDA-MB-231 breast
# RXF 393 renal = system: RXF 393 renal
# SF-268 CNS = system: SF-268 CNS
# SF-295 CNS = system: SF-295 CNS
# SF-539 CNS = system: SF-539 CNS
# UACC-257 melanoma = system: UACC-257 melanoma
# M14 melanoma = system: M14 melanoma
Compound,growth (NCI-H23 lung),growth (NCI-H226 lung),growth (NCI-H322M lung),growth (HOP-62 NSCLC),growth (NCI-H460 lung),growth (HOP-92 NSCLC),growth (NCI-H522 lung),growth (A549/ATCC NSCLC),growth (786-0 renal),growth (COLO 205 colon),growth (DU-145 prostate),growth (K-562 leukemia),growth (MALME-3M melanoma),growth (MDA-MB-231 breast),growth (RXF 393 renal),growth (SF-268 CNS),growth (SF-295 CNS),growth (SF-539 CNS),growth (UACC-257 melanoma),growth (M14 melanoma)
N#Cc1c(-c2ccccc2)cc(-c2ccccc2)n(CCCC(=O)NO)c1=O,31.2%,13%,35.3%,22.2%,8.19% (active),30.4%,21.8%,22.8%,17.7%,18.3%,26.1%,7.36% (active),11.1%,35.1%,-1.83% (active),37.3%,13.8%,20.6%,37.6%,18.6%
Cc1[nH]c(C(=O)Nc2cccc(OC3CCNCC3)c2)c(Cl)c1Cl,75.3%,91.4%,84.8%,86.9%,77%,22.9%,99.2%,68.6%,63.8%,-35.3% (active),88%,0.0646% (active),27.2%,50.7%,40.9%,74.5%,58.7%,71.5%,17.7%,-12.4% (active)
CN(CCC#N)c1ccc(/C=C2\NC(=O)NC2=O)cc1,89.5%,96.7%,103%,99.3%,98.4%,79.2%,38.7%,111%,88%,95.8%,124%,107%,113%,101%,113%,117%,112%,91.3%,93.4%,96.4%
Cc1cc2nc(-c3c(-c4ccc(F)cc4)nc4sccn34)[nH]c2cc1C,94%,97.5%,99.7%,108%,106%,86.1%,85%,95.6%,86.3%,105%,94.3%,94.1%,106%,102%,93.2%,90.8%,92.5%,98.2%,109%,99.5%
COc1cc(N2C(=O)[C@H](c3ccccc3)C2c2ccc(SC)cc2)cc(OC)c1OC (stereo not given in full),16%,56.1%,37.7%,20.7%,4.99% (active),-0.302% (active),-9.45% (active),4.39% (active),5.94% (active),-52% (active),6.14% (active),5.06% (active),63.3%,28%,-4.2% (active),25.3%,-6.29% (active),8.41% (active),33.3%,5.09% (active)
CCCCCCCC/C=C\CCCCCCCCOc1ccccc1CC(=O)NCC[N+]1(C)CCCCC1,58.9%,67.1%,96.5%,75.9%,50.4%,48.1%,38%,66.3%,96.8%,23%,67.1%,36.3%,69.8%,59.8%,28.6%,39.2%,97.4%,95.1%,61.5%,65.5%
O=C1Nc2ccc(F)cc2/C1=C\c1nc(-c2ccccc2F)n2ccccc12,75.9%,104%,91.7%,94.4%,50.5%,79.8%,52.1%,86.1%,105%,93%,-7.63% (active),102%,83.3%,98.5%,84.5%,85.1%,104%,64.7%,96.2%,97%
Fc1ccc(CNc2c3ccccc3nc3ccccc23)cc1,31.6%,51.8%,38.5%,43%,8.85% (active),17.2%,52.4%,23.7%,27.6%,7.53% (active),34.9%,4.79% (active),25.7%,38.3%,0.247% (active),53.3%,27.6%,13.1%,36%,34.4%
CC12CCC(/C(=C/NNc3ccc([N+](=O)[O-])cc3[N+](=O)[O-])C1=O)C2(C)C (stereo not given),78.1%,87.1%,83.6%,100%,45.1%,79.7%,36.2%,77.9%,96.4%,91.4%,4.67% (active),77.9%,128%,66.1%,64.6%,77.8%,85.2%,102%,64.4%,65.5%
Cc1ncc(C(=O)Nc2ccc(CN3CCN(C)CC3)c(C(F)(F)F)c2)cc1C#Cc1cnc(N)c2ccncc12,-65% (active),-5.01% (active),-32.5% (active),-54.8% (active),-65.5% (active),-52.2% (active),-79% (active),-40.4% (active),-45% (active),-84.1% (active),-50.5% (active),-32.5% (active),-72.9% (active),-47.9% (active),-87.7% (active),-37.5% (active),-45.4% (active),-86.6% (active),-75.2% (active),-63.7% (active)
C=C1C(=O)O[C@H]2[C@H]1CC/C(COC(=O)NCCCCCCCCNC(=O)OC/C1=C/CC[C@@]3(C)O[C@H]3[C@H]3OC(=O)C(=C)[C@@H]3CC1)=C\CC[C@@]1(C)O[C@@H]21,-53.6% (active),-84.2% (active),-26.4% (active),-38.2% (active),-51.1% (active),-83.2% (active),-68.7% (active),2.89% (active),-89.9% (active),-64.9% (active),-92.1% (active),-28.5% (active),-64.4% (active),-79.1% (active),-83.6% (active),-66.8% (active),-21.7% (active),-88.5% (active),-55.1% (active),-67.8% (active)
C=CC1(C)C(O[Si](C)(C)C(C)(C)C)CC2C3OC(=O)NC31c1cccc3c1[C@H](C(=O)N3C)C2(C)C (stereo not given in full),59.7%,66.7%,78.3%,85.5%,44.7%,29.4%,44.1%,41.7%,73.6%,40.8%,76.2%,34%,64%,43.3%,68.6%,73.6%,46.9%,65.4%,33.1%,48.5%
C=C(C)[C@@H]1CC[C@]2(CO)CC[C@]3(C)[C@H](CC[C@@H]4[C@@]5(C)CCC(NCCc6ccc(O)cc6)C(C)(C)[C@@H]5CC[C@]43C)[C@@H]12 (stereo not given in full),-86.6% (active),66.8%,-76.5% (active),-77.5% (active),-89.5% (active),-93.2% (active),-81.3% (active),-87.1% (active),-92.7% (active),-76.4% (active),-96.5% (active),-51.2% (active),-81.5% (active),-87.3% (active),-91.2% (active),-88.8% (active),-95.8% (active),-88% (active),-78.2% (active),-84.9% (active)
CC(=O)N/C(=C1/OC(C(O)C(O)C(O)CO)CN1C)[P+](c1ccccc1)(c1ccccc1)c1ccccc1 (stereo not given),106%,97.6%,95.1%,91.4%,108%,101%,93.5%,102%,102%,107%,105%,97.6%,90.5%,103%,97%,102%,100%,97.6%,104%,99.7%
CCN1C(=O)N(CC)C2C1NN=c1s/c(=C3\C(=O)N(CCc4ccccc4)c4ccccc43)c(=O)n12 (stereo not given),22.7%,24.8%,36.1%,24.4%,1.95% (active),38.1%,-5.28% (active),16.1%,22.1%,7.44% (active),5.49% (active),7.99% (active),33.3%,2.5% (active),-5.91% (active),47%,9.5% (active),-37.4% (active),53.2%,13.6%
Cc1[nH]c(C(=O)Nc2ccc(C(N)=O)cc2NC(C)C)c(Cl)c1Cl,85.8%,91.6%,98.7%,104%,93.1%,72.7%,79.3%,85.5%,91.1%,122%,100%,85.8%,94.4%,90.1%,94.7%,86.5%,100%,92.8%,96.2%,87.6%

# Reference: PubChem BioAssay (NCI)
